In PubChem BioAssay (NCI):
The panel holds about 83,000 compounds, 20% with a hit somewhere; the sample as a whole holds those more often.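 Cells were grown in 96-well plates and exposed to the test compound at a single concentration for 48 hours; results are reported as percent growth, with values below 10 considered active.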 A number with no mark means an inactive call. Active and inactive are the calls of the source.

These molecules were tested on MDA-MB-231 breast (assay: NCI-60 one-dose screen, 48 h (100 = growth as untreated, 0 = no growth, -100 = all killed)). Conditions: 10 µM unless noted.

Question: `CNCc1cccc2c1OCCOCCOCCN(CCN1CCOCC1)S(=O)(=O)c1ccc(cc1)-c1cnc(N)c(n1)C(=O)N2` was tested. Which growth did it give?
Answer: Its growth is 94.1%.

Question: Which growth does the source give for `Cc1cnc(-c2ccc(-c3ccc(NC(=O)Nc4c(F)cc(F)cc4F)cc3F)c3c2C(=O)NC3)[nH]1` here?
Answer: Its growth is 36.5%.

Question: For `Cc1cc(C)c(NC(=O)c2sc3nc4c(cc3c2N)CCCCCC4)c(C)c1`, which growth is on record?
Answer: The growth was 88.2%.

Question: For `O=C1NN(c2ccccc2)C(c2ccc3c(c2)OCO3)N2CCC[C@@H]12` (some centres not stated), which growth is on record?
Answer: Its growth is 105%.

Question: `C=C1C(=O)O[C@H]2[C@H]1CC/C(COC(=O)CCCCCCCCC(=O)OC/C1=C/CC[C@@]3(C)O[C@H]3[C@H]3OC(=O)C(=C)[C@@H]3CC1)=C\CC[C@@]1(C)O[C@@H]21` was tested. Which growth did it give?
Answer: Its growth is -41.2% (active).

Question: `COc1ccc(C2N(c3cc(OC)c(OC)c(OC)c3)C(=O)C2(F)F)cc1F` (configuration not stated) was tested. Which growth did it give?
Answer: Its growth is 54%.

Question: `C=C1C(=O)O[C@H]2[C@H]1CC/C(COC(=O)CCCCCCC(=O)OC/C1=C/CC[C@@]3(C)O[C@H]3[C@H]3OC(=O)C(=C)[C@@H]3CC1)=C\CC[C@@]1(C)O[C@@H]21` was tested. Which growth did it give?
Answer: Its growth is -1.66% (active).

Question: With `O=c1nc(-c2ccccc2)c2cc(-c3ccc(N4CCCC4)nc3)ccc2[nH]1` as the molecule, how does the growth read?
Answer: Its growth is 59.8%.

Question: `O=C(Nc1nc(-c2ccccc2)cs1)c1cc(-c2ccc(Br)cc2)nc2ccccc12` was tested. Which growth did it give?
Answer: Its growth is 57.8%.

Question: With `COc1ccc2nc3c(n2c1)C(=O)C(=O)c1ccccc1-3` as the molecule, how does the growth read?
Answer: The growth was 16.7%.

Question: Which growth does the source give for `C=C1C(=O)O[C@H]2[C@H]1CCC(/C=N/c1ncc(Br)cc1N)=C\CC[C@@]1(C)O[C@@H]21` here?
Answer: Its growth is -15.5% (active).

Question: `COC(=O)c1ccc(NC(=O)CSc2nc(-c3ccc(F)cc3)nc3ccccc23)cc1` was tested. Which growth did it give?
Answer: Its growth is 58.3%.

Question: Which growth does the source give for `COc1ccc(C2C(c3ccccc3)C(=O)N2c2cc(OC)c(OC)c(OC)c2)cc1I` (configuration not stated) here?
Answer: Its growth is 23.3%.

Question: For `O=[N+]([O-])c1cccc(CN(Cc2cccc([N+](=O)[O-])c2O)c2ccccc2)c1O`, which growth is on record?
Answer: Its growth is 68.8%.

Question: `Nc1c(C(=O)Nc2ccccn2)sc2nc3c(cc12)CCCCCC3` was tested. Which growth did it give?
Answer: The growth was 49.4%.

Question: With `C[C@]12CC[C@@H]3c4ccc(O)cc4CC[C@H]3[C@@H]1C[C@H](O)C2` as the molecule, how does the growth read?
Answer: The growth was 64.6%.

Question: How did the growth turn out when `COCCOCCOCc1n(Cc2ccc3ccccc3c2)c2ccccc2[n+]1Cc1ccc2ccccc2c1` was run?
Answer: The growth was -1.76% (active).

Question: Which growth does the source give for `COc1ccc(C(=O)c2cc(F)c(F)c(OC)c2F)cc1OC(=O)CCl` here?
Answer: The growth was 48.8%.

Question: How did the growth turn out when `Nc1cccc(C(=O)Nc2ccc3c(O)c(N=Nc4ccc(N=Nc5ccc(S(=O)(=O)O)cc5)cc4)c(S(=O)(=O)O)cc3c2)c1` was run?
Answer: The growth was 103%.

Question: `O=C(Nc1ccccc1)NS(=O)(=O)c1c[nH]c(=S)[nH]c1=O` was tested. Which growth did it give?
Answer: Its growth is 105%.

Question: `CC(C)CSc1nc(Nc2ccccc2)c(C#N)c(-c2ccc(F)cc2)n1` was tested. Which growth did it give?
Answer: The growth was -3.62% (active).

Question: For `CC(C)(C#N)c1cc(F)cc(C(=O)Nc2cc(Nc3ncccc3-c3ncnc4nc[nH]c34)ccc2F)c1`, which growth is on record?
Answer: The growth was 22.4%.

Question: `COc1c(O)cc2oc3cc(O[C@@H]4OC(C)[C@@H](O)[C@H](O)C4O)c(CC=C(C)C)c(O)c3c(=O)c2c1CC=C(C)C` (some centres not stated) was tested. Which growth did it give?
Answer: The growth was 89.5%.

Question: With `O=C(CCCC(=O)Nc1ccc(-n2nnc3cc(Cl)c(Cl)cc32)cc1)Nc1ccc(-n2nnc3cc(Cl)c(Cl)cc32)cc1` as the molecule, how does the growth read?
Answer: Its growth is 49.9%.

Question: For `Cn1cc(-c2ccc3c(c2)ncn3-c2ccc(CC(=O)Nc3cc(C(C)(C)C)on3)cc2)cn1`, which growth is on record?
Answer: The growth was 11%.

Question: Which growth does the source give for `CCC1S/C(=N\N=C(/C)c2ccc[nH]2)N(c2ccccc2)C1=O` (configuration not stated) here?
Answer: The growth was 100%.

Question: How did the growth turn out when `CC(=O)ON1CCCC(P(=O)(OCOC(=O)C(C)(C)C)OCOC(=O)C(C)(C)C)C1=O` (configuration not stated) was run?
Answer: Its growth is -6.53% (active).

Question: How did the growth turn out when `Cc1cccc(C)c1Nc1nnc(-c2ccc(F)cc2)o1` was run?
Answer: Its growth is 104%.

Question: `COc1ccc(C2=NN(c3ccc(S(N)(=O)=O)cc3)C(c3ccc(Cl)cc3)C2)c(O)c1` (configuration not stated) was tested. Which growth did it give?
Answer: The growth was 76.5%.

Question: Which growth does the source give for `CC(=O)Nc1nc2c(c(N)c1C#N)C(c1cccc(Cl)c1)C1=C(CCCC1=O)N2c1sc2c(c1C#N)CCCC2` (configuration not stated) here?
Answer: Its growth is 67.1%.

Question: For `C#Cc1ccccc1NC(=O)c1sc2nc3c(cc2c1N)CCCCCC3`, which growth is on record?
Answer: The growth was 5.3% (active).

Question: With `C=C(C)[C@@H]1CC[C@]2(C(=O)N3CCN(C)CC3)CC[C@]3(C)[C@H](CC[C@@H]4[C@@]5(C)C/C(=C/c6ccco6)C(=O)C(C)(C)[C@@H]5CC[C@]43C)[C@@H]12` as the molecule, how does the growth read?
Answer: The growth was 58.8%.

Question: With `CCCCC(=O)Nc1c(C(=O)Nc2ccccc2)sc2nc3c(cc12)C(OC(=O)CCCC)CCC3` (configuration not stated) as the molecule, how does the growth read?
Answer: The growth was 87.9%.

Question: With `C#CC[C@@H]1C[C@]2(C)[C@H]3CC[C@@H]4[C@H]5[C@H](C(=C)C)CC[C@]5(C(=O)O)CC[C@@]4(C)[C@]3(C)CC[C@H]2C(C)(C)[C@H]1O` as the molecule, how does the growth read?
Answer: The growth was 20.8%.

Question: For `Cc1ccc(-c2nc(C#N)c(S(=O)(=O)N(C)CCO)o2)cc1`, which growth is on record?
Answer: The growth was 81.4%.

Question: With `FC(F)(F)c1ccc2c(Nc3cccc(C4CC(c5ccccc5)=NN4c4ccc(Cl)cc4)c3)ccnc2c1` (configuration not stated) as the molecule, how does the growth read?
Answer: The growth was 68%.

Question: For `COc1ccc2nc(-c3ccc(OC)c(OC)c3)cc(-c3nnc(SCC(=O)Nc4ccc(/C(C)=N\O)cc4)n3-c3ccccc3)c2c1`, which growth is on record?
Answer: Its growth is 40.2%.
